Laboratory results reported in the supplement of paper PMC11732987, “Enantioselective OTUD7B fragment discovery through chemoproteomics screening and high-throughput optimisation” (Communications Chemistry, 2025).

Tests used:
Assay in all cases: log2 ratio of Biotin-Ahx-Ub-VS probe labelling (fragment/DMSO); higher = less target engagement (more negative = stronger competition), active = hit call of the paper (q ≤ 0.05, log2 ratio ≤ -1)
Conditions in all cases: compound concentration: 200 uM; treatment time: 3 h
USP42 = target: T1, USP42 (UniProt Q9H9J4)
T1 sequence (whole entry): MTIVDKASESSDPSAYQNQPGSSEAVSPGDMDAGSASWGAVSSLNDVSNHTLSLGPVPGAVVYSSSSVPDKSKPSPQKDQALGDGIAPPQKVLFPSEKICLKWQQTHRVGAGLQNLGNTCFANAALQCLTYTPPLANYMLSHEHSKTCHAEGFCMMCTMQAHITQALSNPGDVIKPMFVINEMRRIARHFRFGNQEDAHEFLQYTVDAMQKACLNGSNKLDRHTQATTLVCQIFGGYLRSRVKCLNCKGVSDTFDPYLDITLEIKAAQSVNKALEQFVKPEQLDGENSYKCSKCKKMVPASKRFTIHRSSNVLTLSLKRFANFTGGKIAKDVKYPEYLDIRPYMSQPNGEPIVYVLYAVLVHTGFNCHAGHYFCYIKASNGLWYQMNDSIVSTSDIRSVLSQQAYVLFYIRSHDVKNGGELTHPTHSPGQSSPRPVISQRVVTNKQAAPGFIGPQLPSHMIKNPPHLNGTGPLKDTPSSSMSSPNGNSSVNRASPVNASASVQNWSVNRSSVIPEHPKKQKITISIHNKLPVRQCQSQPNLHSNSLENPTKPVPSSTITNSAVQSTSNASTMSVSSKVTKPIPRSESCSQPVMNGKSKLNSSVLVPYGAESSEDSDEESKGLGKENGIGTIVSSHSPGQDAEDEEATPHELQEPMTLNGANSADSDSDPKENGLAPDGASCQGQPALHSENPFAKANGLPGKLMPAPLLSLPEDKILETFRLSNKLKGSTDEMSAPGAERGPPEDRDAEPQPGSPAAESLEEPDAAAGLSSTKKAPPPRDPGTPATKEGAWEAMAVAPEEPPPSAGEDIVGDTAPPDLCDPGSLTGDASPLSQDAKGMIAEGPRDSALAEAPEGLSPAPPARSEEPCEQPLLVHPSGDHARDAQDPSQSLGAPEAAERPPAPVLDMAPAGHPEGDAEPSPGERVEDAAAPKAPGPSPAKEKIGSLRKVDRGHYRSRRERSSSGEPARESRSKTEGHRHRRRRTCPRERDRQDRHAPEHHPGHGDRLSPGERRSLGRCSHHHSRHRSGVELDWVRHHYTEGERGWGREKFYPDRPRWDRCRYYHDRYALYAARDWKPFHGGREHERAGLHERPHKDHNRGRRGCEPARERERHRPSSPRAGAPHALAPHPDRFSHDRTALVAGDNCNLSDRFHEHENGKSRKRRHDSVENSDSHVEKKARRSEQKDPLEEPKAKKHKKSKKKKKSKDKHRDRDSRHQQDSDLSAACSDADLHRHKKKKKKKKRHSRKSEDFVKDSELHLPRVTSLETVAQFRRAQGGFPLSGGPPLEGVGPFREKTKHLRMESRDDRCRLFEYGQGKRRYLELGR
Procedure, shortened: (§1)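 Labelled DUBs were enriched with NeutrAvidin, digested with LysC and trypsin, and run by diaPASEF LC-MS/MS. The labelling used Biotin-Ahx-Ub-VS at 0.5 µM final for 1 h on HEK293T lysate (495 µg per sample) previously treated in triplicate with fragment at 200 µM or vehicle for 3 h. Values are average log2 fragment/vehicle ratios by unpaired t-test on global-median-normalised Spectronaut quantities of proteins with ≥2 unique peptides.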

USP46 = USP46 (UniProt P62068)
Sequence of USP46 (P62068 whole entry): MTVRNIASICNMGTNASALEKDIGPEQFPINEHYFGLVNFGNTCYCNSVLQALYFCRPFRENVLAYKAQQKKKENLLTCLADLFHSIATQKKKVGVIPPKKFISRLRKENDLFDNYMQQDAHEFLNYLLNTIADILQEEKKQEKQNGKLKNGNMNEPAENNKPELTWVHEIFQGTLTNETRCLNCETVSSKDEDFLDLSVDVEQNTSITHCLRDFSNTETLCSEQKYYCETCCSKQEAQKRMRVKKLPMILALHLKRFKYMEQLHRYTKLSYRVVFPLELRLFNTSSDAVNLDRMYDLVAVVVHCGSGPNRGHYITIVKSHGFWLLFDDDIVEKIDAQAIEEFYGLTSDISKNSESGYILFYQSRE
Procedure, shortened: as §1

USP47 = target: T2, USP47 (UniProt Q96K76)
T2 sequence (whole entry): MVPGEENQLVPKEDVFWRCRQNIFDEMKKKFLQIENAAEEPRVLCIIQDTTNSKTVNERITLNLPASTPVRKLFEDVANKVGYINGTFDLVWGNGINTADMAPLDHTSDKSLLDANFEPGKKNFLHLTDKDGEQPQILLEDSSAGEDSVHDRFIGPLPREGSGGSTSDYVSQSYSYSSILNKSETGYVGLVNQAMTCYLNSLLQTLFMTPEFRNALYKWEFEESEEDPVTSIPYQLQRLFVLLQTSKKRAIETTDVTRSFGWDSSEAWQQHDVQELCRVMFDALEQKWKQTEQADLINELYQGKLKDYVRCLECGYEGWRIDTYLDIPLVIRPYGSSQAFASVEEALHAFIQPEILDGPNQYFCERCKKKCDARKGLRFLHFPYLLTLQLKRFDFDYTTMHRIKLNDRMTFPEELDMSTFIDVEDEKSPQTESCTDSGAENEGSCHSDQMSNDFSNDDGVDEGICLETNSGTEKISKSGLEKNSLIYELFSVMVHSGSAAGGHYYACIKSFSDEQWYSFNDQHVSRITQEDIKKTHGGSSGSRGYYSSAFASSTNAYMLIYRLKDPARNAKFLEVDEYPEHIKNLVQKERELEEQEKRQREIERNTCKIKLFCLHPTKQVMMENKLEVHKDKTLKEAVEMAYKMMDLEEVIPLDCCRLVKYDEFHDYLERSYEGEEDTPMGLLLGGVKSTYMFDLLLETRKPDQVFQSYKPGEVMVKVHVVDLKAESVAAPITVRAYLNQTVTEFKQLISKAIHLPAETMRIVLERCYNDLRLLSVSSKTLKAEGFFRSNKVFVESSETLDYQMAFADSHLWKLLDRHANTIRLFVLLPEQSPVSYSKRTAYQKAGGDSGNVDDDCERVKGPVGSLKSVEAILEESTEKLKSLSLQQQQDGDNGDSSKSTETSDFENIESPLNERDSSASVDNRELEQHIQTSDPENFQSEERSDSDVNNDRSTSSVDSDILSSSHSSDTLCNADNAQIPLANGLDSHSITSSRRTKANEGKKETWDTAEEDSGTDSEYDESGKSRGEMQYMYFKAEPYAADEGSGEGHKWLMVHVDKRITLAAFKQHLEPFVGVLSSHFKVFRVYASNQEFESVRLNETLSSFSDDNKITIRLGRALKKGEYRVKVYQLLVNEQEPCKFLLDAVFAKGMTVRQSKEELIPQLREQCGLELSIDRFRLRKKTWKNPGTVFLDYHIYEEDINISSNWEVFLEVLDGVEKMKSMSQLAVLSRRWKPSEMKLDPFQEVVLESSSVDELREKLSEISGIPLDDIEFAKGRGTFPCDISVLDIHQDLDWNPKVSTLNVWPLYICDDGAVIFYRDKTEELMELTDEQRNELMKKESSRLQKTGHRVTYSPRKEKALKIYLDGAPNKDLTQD
Procedure, shortened: as §1

USP48 = target: T3, USP48 (UniProt Q86UV5)
T3 sequence (whole entry): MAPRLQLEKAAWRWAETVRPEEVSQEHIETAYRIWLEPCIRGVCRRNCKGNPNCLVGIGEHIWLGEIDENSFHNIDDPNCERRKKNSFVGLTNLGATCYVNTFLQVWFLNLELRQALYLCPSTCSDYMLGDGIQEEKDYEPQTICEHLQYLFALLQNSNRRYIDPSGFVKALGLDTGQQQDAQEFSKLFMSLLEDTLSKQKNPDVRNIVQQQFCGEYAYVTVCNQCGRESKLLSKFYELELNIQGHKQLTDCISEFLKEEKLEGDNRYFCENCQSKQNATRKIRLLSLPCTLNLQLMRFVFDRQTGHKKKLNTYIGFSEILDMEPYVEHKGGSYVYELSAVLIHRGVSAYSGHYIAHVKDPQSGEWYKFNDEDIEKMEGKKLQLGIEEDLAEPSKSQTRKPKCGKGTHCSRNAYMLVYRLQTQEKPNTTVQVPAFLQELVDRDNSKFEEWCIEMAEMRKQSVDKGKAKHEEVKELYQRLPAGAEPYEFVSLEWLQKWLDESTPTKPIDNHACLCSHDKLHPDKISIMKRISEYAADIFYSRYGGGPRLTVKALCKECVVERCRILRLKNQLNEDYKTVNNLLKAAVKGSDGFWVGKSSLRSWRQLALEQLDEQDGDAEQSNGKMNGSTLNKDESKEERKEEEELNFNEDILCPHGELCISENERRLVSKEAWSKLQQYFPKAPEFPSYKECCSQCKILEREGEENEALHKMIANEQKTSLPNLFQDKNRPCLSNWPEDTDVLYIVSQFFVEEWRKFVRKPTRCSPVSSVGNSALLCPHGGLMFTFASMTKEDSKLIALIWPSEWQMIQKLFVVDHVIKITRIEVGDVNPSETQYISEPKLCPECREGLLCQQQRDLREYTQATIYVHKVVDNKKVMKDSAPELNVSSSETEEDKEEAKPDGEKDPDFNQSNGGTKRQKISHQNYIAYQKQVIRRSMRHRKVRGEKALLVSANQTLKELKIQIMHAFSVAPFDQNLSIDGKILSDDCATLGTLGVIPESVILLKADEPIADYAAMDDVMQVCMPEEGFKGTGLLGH
Procedure, shortened: as §1

USP5 = target: T4, USP5 (UniProt P45974)
T4 sequence (whole entry): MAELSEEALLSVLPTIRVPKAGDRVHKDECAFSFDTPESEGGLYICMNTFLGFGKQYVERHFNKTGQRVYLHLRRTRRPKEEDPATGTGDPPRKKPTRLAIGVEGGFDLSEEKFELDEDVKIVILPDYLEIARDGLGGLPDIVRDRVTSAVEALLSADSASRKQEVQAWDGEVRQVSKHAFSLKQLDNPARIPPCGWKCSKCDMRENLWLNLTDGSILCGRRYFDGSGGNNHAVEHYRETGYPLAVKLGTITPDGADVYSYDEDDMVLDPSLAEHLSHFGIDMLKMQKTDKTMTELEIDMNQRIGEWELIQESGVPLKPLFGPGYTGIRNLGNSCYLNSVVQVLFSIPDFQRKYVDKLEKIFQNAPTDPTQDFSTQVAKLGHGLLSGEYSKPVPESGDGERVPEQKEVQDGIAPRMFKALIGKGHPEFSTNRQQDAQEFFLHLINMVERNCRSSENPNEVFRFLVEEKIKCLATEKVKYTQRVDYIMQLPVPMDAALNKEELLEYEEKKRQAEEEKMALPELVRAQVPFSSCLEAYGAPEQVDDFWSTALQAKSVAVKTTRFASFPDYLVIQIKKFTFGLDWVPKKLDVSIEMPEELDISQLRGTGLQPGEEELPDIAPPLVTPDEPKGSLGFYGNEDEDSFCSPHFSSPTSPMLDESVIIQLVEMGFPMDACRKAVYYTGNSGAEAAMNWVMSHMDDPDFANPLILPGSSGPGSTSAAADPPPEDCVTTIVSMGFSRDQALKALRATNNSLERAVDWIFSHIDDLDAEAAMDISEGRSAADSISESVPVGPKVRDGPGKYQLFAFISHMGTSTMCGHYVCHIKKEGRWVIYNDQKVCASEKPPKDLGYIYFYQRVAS
Procedure, shortened: as §1

USP54 = USP54 (UniProt Q70EL1)
Sequence of USP54 (Q70EL1 whole entry): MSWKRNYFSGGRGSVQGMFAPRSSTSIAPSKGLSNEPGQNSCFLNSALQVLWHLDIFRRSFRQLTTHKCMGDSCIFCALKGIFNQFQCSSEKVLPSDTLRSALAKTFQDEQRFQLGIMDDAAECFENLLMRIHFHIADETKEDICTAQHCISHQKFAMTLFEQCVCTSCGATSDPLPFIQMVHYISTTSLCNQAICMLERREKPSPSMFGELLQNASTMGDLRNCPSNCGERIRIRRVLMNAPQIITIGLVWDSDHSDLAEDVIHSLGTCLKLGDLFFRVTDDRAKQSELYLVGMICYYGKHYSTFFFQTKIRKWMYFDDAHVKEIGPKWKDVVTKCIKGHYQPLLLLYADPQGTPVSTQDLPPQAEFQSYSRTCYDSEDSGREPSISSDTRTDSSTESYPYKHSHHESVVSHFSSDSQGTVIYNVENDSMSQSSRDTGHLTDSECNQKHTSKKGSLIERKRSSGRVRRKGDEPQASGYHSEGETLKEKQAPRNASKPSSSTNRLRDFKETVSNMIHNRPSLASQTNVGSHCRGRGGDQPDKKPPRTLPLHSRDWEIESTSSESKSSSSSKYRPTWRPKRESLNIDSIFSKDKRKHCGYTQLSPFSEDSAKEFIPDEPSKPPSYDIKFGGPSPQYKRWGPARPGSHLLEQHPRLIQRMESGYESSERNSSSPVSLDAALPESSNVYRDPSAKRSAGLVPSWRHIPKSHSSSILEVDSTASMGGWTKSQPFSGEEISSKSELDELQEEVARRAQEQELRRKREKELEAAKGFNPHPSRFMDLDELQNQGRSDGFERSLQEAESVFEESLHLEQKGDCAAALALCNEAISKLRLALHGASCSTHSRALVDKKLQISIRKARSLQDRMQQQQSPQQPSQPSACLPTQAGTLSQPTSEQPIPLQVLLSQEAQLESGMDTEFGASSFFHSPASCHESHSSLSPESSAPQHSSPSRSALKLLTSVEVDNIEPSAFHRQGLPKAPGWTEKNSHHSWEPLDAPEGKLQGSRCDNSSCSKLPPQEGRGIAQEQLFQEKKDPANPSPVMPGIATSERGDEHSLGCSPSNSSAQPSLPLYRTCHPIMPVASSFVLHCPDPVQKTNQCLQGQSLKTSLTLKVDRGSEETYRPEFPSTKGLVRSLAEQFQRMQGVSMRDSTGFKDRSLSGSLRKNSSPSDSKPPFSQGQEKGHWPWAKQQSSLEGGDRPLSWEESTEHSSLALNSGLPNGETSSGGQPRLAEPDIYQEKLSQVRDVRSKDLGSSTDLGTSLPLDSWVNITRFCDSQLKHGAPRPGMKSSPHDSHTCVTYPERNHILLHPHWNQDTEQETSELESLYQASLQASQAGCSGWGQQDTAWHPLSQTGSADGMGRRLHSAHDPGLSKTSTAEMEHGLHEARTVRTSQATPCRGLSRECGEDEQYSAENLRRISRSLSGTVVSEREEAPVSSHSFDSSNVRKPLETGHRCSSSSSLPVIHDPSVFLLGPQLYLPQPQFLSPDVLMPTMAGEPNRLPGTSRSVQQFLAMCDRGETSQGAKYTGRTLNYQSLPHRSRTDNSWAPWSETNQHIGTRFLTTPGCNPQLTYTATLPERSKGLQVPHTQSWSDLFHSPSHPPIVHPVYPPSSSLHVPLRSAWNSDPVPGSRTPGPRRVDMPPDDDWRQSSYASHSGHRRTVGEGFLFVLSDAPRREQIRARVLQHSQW
Procedure, shortened: as §1

USP7 = USP7 (UniProt Q93009)
Sequence of USP7 (Q93009 whole entry, looked up): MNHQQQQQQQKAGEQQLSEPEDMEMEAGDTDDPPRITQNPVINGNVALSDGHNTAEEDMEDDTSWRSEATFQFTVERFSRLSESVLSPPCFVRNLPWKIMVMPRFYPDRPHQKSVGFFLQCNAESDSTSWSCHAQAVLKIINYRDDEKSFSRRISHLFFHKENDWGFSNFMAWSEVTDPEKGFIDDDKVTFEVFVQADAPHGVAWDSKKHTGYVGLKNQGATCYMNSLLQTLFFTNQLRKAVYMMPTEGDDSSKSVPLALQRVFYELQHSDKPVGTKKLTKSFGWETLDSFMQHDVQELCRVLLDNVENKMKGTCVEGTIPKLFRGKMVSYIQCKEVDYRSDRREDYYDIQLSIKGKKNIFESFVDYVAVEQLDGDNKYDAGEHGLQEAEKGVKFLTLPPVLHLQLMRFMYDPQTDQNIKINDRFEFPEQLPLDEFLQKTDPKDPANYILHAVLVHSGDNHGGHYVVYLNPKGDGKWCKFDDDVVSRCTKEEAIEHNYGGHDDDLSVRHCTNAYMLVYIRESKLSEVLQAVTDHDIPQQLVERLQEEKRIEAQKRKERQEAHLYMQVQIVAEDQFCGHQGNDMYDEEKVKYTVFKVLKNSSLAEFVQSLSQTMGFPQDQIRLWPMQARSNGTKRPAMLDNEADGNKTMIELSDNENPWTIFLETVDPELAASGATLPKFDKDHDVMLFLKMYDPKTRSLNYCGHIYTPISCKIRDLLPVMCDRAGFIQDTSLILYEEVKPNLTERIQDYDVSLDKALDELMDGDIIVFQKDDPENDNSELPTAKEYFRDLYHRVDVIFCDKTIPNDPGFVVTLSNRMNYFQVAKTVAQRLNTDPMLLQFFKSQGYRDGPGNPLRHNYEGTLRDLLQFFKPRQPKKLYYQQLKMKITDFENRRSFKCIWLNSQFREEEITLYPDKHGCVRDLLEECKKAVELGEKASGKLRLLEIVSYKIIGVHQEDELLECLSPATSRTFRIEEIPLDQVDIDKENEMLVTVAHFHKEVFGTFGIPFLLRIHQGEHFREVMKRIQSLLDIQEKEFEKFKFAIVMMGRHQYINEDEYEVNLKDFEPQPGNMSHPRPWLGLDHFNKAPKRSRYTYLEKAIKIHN
Procedure, shortened: as §1

USP8 = target: T5, USP8 (UniProt P40818)
T5 sequence (whole entry): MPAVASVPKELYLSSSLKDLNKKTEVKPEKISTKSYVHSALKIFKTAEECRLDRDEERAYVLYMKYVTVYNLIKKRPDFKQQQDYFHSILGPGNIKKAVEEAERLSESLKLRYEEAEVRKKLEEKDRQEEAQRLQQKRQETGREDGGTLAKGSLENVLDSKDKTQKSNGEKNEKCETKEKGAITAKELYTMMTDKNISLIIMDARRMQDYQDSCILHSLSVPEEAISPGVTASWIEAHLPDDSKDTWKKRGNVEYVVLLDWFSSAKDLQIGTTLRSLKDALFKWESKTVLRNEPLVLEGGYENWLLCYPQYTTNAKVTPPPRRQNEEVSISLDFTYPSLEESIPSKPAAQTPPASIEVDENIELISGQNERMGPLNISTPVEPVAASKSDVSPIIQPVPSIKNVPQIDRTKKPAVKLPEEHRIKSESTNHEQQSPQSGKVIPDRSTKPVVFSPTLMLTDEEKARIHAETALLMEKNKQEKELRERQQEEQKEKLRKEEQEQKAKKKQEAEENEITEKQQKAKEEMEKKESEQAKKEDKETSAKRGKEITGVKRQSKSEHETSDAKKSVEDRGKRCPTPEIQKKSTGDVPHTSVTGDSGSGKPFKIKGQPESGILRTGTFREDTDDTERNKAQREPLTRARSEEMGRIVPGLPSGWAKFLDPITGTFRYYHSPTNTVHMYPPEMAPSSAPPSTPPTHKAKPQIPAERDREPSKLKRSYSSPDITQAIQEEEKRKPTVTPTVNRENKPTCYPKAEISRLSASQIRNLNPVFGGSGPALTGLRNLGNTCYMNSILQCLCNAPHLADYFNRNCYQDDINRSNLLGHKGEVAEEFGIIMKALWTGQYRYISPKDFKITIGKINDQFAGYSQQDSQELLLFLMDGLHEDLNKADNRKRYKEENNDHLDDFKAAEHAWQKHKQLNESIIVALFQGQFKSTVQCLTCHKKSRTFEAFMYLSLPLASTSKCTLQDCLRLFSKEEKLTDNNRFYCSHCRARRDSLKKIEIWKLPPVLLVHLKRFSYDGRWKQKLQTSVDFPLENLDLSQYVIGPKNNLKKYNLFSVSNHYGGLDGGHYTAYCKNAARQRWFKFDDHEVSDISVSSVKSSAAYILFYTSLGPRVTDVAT
Procedure, shortened: as §1

USP9X = USP9X (UniProt Q93008)
Procedure, shortened: as §1

UniProt O00487 = target: UniProt O00487
Sequence of UniProt O00487 (O00487 whole entry): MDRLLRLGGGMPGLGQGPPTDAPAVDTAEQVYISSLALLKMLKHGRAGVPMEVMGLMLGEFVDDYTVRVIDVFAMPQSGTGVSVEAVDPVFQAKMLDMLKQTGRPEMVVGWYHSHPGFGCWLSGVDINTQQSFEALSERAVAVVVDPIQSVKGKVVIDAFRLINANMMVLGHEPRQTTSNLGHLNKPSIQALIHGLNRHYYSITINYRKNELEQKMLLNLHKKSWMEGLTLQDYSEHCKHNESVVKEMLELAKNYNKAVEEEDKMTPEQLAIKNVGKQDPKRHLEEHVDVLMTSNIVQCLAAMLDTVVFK
Procedure, shortened: as §1

Measured: log2 ratio of Biotin-Ahx-Ub-VS probe labelling

Cc1cccc(N2CCC(NC(=O)CCl)C2=O)c1 (stereo not given)
inactive: USP42 -0.395 | USP46 0.013 | USP47 -0.0227 | USP48 -0.138 | USP5 -0.179 | USP54 0.699 | USP7 -0.204 | USP8 -0.325 | USP9X -0.421 | UniProt O00487 0.133
